High-throughput results deposited in PubChem by National Center for Advancing Translational Sciences (NCATS).
Most compounds without a hit are left out; they make up all but 5.2% or so of the library.
Tau fluor cs: counter-screen for tau fibril formation inhibitors. tau K18 P301L Alexa594 fluorescence, heparin fibrillization. Potency, µM (doses to about 57.7 µM), for the others: at the highest dose activity change, negative = decrease. hit rate 0.93% among 280,000; note: potency is the fitted concentration of half-maximal effect; nearly all actives have a fitted effect of over 55% in size
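Human K18 P301L tau (15 uM unlabeled plus 0.24 uM Alexa 594-labeled, final) in 100 mM sodium acetate pH 7 was mixed with compound and 20 uM heparin and incubated 6 hr at 37 C.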
Coupling enz: counter-screen for Giardia aldolase inhibitors: coupling enzyme system; coupling enzyme system counterscreen, AmpLite Red fluorescence; activity change, negative = inhibition, % at 58.2 µM, hits read low; hit rate 0.67% among 290,000; in the data active = activity change below about -30%
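First, compound is pin-transferred into glyceraldehyde-3-phosphate coupling-enzyme reagent at 57.5 uM final and held 10 min at RT. Next, substrate, coupling system and AmpLite Red are added. After 20 min RT, fluorescence (525/598 nm) is read.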
Tau fibril ThT: blocks human tau fibril formation measured by thioflavin T; P10636; recombinant tau K18 P301L (four-repeat tau fragment), heparin-induced fibrillization, ThT fluorescence; Potency, µM (series often up to 57.4 µM), for the others: at the highest dose activity, negative = inhibition, usual class: inhibitors; hit rate 2.1% among 270,000; note: potency is the fitted concentration of half-maximal effect; nearly all actives have a fitted effect of over 55% in size
Target sequence (P10636 561-689 P618L limits assumed): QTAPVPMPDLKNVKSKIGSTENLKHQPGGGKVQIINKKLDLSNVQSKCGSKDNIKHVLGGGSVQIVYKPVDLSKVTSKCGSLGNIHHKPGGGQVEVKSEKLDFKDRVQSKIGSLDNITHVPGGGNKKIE
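Tau K18 P301L fragment (15 uM unlabeled plus 0.24 uM Alexa 594-labeled) in 100 mM sodium acetate pH 7 with compound, fibrillization induced by 20 uM heparin for 6 hr at 37 C. Thioflavin T (30 uM) added, fluorescence read after 1 hr (ex 450, em 510 nm).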
Tau fibril FP: blocks human tau fibril formation measured by polarization; hit rate 0.39% among 280,000; K18 P301L tau heparin fibrillization, Alexa594 FP, 6 h; P10636; Potency, µM (series often up to 57.7 µM), inactives show at the top dose activity, negative = inhibition, usual class: inhibitors; AID 1468; note: potency is the fitted concentration of half-maximal effect; nearly all actives have a fitted effect of over 55% in size
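Compound effects on tau fibrillization are measured by Alexa 594 fluorescence polarization (ex 555, em 632 nm). K18 P301L tau is used at 15 uM with 0.24 uM labeled tracer, and 20 uM heparin induces aggregation over 6 hr at 37 C.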
Sfp inh: blocks B. subtilis Sfp PPTase activity; Potency, µM, inactives show largest response in the series, negative = inhibition, hits mostly inhibitors; hit rate 3.5% among 310,000; Biochemical Sfp PPTase activity, qHTS; AID 1490; Q9F4F7;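 note: the enzyme is Sfp with the accession as filed and its product quenches rhodamine fluorescence; potency is the fitted concentration of half-maximal effect; 0% = enzyme reaction without inhibitor and -100% = no enzyme wells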
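Buffer: 50 mM Hepes-Na pH 7.6, 10 mM MgCl2, 0.01% Nonidet P-40, 0.01% BSA. Enzyme 15 nM, pre-exposed to compound 15 min; substrates then added and fluorescence change tracked over 30 min.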
Starred values were filed as active, the others as inactive; ? = inconclusive; . = not tested or not shown; [ ] = remark or other dose. Unless noted, calls come from the whole dose curve; as a rule, active = well fitted curve in the direction sought with a large enough effect; inconclusive = small, poorly fitted or top-dose-only effect, or another doubt; inactive = no such curve, though single readings can be large; an effect the other way counts as inactive or inconclusive. Unless noted, % is set by controls: 0 for no effect and ±100 for the full control effect.

SMILES	Tau fluor cs	Coupling enz	Tau fibril ThT	Tau fibril FP	Sfp inh
CCN(CC)C(=O)c1csc(Nc2ccc(C)cc2)n1	-19.4%	-2.4	?	4.0%	20µM*
CC1=CC(=O)C=C(C)C1=NOS(=O)(=O)c1ccccc1	?	-87.4*	14.1µM*	?	-5.2%
COc1cc2c(cc1OC)C(COc1ccc(F)cc1)N(C(=O)c1cccc(F)c1)CC2 (stereo not drawn)	-19.7%	.	-15.3%	0.2%	.
CCOCCn1c(N2CCCC2)nc2c1c(=O)[nH]c(=O)n2C	.	-1.3	.	.	39.8µM*
CCOc1cccc(C(=O)N(Cc2ccc(C(C)C)cc2)C2CCS(=O)(=O)C2)c1 (stereo not drawn)	-14.0%	.	-14.2%	6.0%	.
COc1ccc(C(=O)Oc2ccc3ccc(=O)oc3c2)cc1	.	-0.1	.	.	0.8%
COc1ccc(C2(c3ccc(OC)cc3)NC(=O)N(CC(=O)Nc3ccccc3C)C2=O)cc1	.	.	.	.	79.4µM*
O=C(c1ccc2nc(-c3ccco3)c(-c3ccco3)nc2c1)N1CCN(c2ncccn2)CC1	-19.4%	.	?	-3.5%	14.1µM*
Cc1ccc(CNC(=O)COc2ccc(C)nc2[N+](=O)[O-])cc1	-4.1%	5.7	-2.9%	-5.3%	-13.2%
COc1ccc(N(C(=O)c2ccc(C(C)(C)C)cc2)S(=O)(=O)c2ccc(Cl)cc2)cc1	-11.6%	.	-13.6%	-0.1%	.
Cc1nc2ccc(Cc3ccc4nc(C)[nH]c4c3)cc2[nH]1	-2.0%	2.4	-4.5%	-8.3%	6.5%
C[C@H](NC(c1cccc2nc(O)c(O)nc12)P(=O)(O)O)c1ccc(Br)cc1 (stereo partly drawn)	.	8.0	.	.	-5.3%
COc1ccc(C)cc1NC(=O)c1ccc2c(c1)N(Cc1cccc(Cl)c1)C(=O)c1ccccc1S2=O (stereo not drawn)	-4.1%	.	5.5%	-1.5%	.
N#CC(C#N)=C1NC(N)=C(C#N)C(c2ccccc2)=C1C#N	.	10.6	.	.	56.2µM*
Brc1ccc2nc(-c3c[nH]c4ccccc34)cn2c1	?	-14.2	10µM*	7.4%	-9.5%
CC(C)COc1ccc(C(=O)OCCN2CCCCC2)cc1	.	0.8	.	.	6.2%
Nc1ccccc1C(=O)C[C@H](N)C(=O)O	-2.1%	.	-7.1%	-2.1%	70.8µM*
CCc1ccc(CNC(=O)C2Cc3cc(S(=O)(=O)N4CCCCCC4)ccc3N2C(C)=O)cc1 (stereo not drawn)	0.0%	.	10.9%	6.6%	.
O=C(Cn1cc(S(=O)(=O)Cc2ccc(F)cc2)c2ccccc21)NCCc1ccccc1	?	.	-8.1%	-6.3%	.
CCC(Oc1ccccc1)C(=O)Nc1cc(-c2cccc(C)c2)nn1-c1ccccc1 (stereo not drawn)	-23.1%	.	-14.9%	-11.0%	.
COc1ccc(C2C(C#N)=C(N)Oc3cc(C)n(Cc4ccco4)c(=O)c32)cc1 (stereo not drawn)	-6.2%	-3.1	3.1%	-0.6%	31.6µM*
COc1ccc(OC)c2sc(N(CCN(C)C)C(=O)c3cc(Cl)sc3Cl)nc12	-18.9%	-4.5	-7.4%	-5.4%	56.2µM*
COc1cc(C(=S)N2CCOCC2)ccc1OC(=O)c1cccc(C)c1	.	-5.2	.	.	79.4µM*
COc1cccc(-c2nc(SCC(=O)Nc3ccc4c(c3)OCCO4)c(-c3ccccc3)[nH]2)c1	5.62µM*[quencher]	.	?	-10.5%	.
Cc1ccc(Cl)cc1N1CCN(C(=O)C2CCN(S(=O)(=O)Cc3ccccc3)CC2)CC1	-25.7%	.	5.4%	-14.1%	.
SMILES	Tau fluor cs	Coupling enz	Tau fibril ThT	Tau fibril FP	Sfp inh
CCCC[n+]1ccn(C2=C([O-])c3ccccc3C(=O)/C2=N\S(=O)(=O)c2ccccc2)c1	-14.6%	.	?	4.4%	14.4%
Cc1c(CCOC(=O)CC23CC4CC(CC(C4)C2)C3)sc[n+]1CC(=O)c1ccccc1	1.9%	2.0	?	9.6%	79.4µM*
COc1ccc(NC(=O)c2cc(S(=O)(=O)N(Cc3ccccc3)c3ccccc3)ccc2Cl)cn1	-15.8%	-44.0*	1.8%	-6.6%	4.2%
CCOC(=O)c1c(C)oc2c1c(C(c1cccnc1)N1CCN(C)CC1)c(O)c1ccccc12 (stereo not drawn)	-26.8%	-13.4	?	11.3%	-26.1%
Cc1ccc(C(=O)Nc2cccc(C(F)(F)F)c2)cc1NC(=O)c1csc(-c2ccncc2)n1	-14.7%	6.6	-10.8%	-9.4%	20µM*
COc1ccc(CCn2c(O)cc3nn(-c4nc5ccccc5s4)c(=O)c-3c2C)cc1	?	-7.6	17.8µM*	-5.6%	-4.1%
CCOc1ccc(NS(=O)(=O)c2c(C)nc3sc(C)c(C)n3c2=O)cc1	-10.9%	.	-4.4%	4.2%	.
O=C(Nc1sc2c(c1C(=O)NCc1ccco1)CCCC2)c1cc(=O)c2ccccc2o1	-12.6%	.	?	0.3%	.
CCC(=O)Nc1nc(C)c(-c2csc(Nc3ccc(C(=O)O)cc3)n2)s1	.	-2.0	.	.	?
CCN1CCOC(=O)C1CC(=O)Nc1cc(Cl)ccc1OC (stereo not drawn)	-12.9%	.	?	-10.6%	.
O=C(Nc1cccc(Br)c1)Nc1nc2c(s1)CCCCCC2	3.55µM*[quencher]	.	-7.8%	?	.
CCOc1cc(CNc2ccccc2SC)ccc1O	?	-14.3	?	10.1%	56.2µM*
CCC1CN(C(=O)N2CCC(C(=O)N3CCN(c4cccc(C)c4C)CC3)CC2)c2ccccc2O1 (stereo not drawn)	5.01µM*[quencher]	.	-18.1%	7.0%	.
COC(=O)c1c(NC(=O)/C=C/c2ccco2)sc2c1CCC2	8.1%	-0.5	-5.5%	4.4%	-5.9%
CCOC(=O)c1sc(NC(=O)CSc2nc3ccccc3s2)c(C(=O)OCC)c1C	-1.0%	-2.1	-0.2%	-2.5%	-10.1%
CCOc1ccccc1-n1c(N)c(C(N)=O)sc1=S	-7.4%	-1.6	-0.1%	-1.9%	-17.6%
CCN=c1scc(-c2ccco2)n1/N=C/c1ccc(O)cc1	14.1µM*[quencher]	3.5	7.08µM*	8.2%	35.5µM*
CC(C)OC(=O)/C(=C/c1ccco1)c1ccccc1	0.3%	-2.3	-1.7%	-7.9%	44.7µM*
CCOc1ccc(NC(=O)Nc2cc(C(C)C)ccc2C)cc1	?	3.9	-4.9%	9.1%	14.2%
CC(C)(C)c1nnc(NC(=O)c2ccc3c(c2)OCO3)s1	.	-7.3	.	.	22.4µM*
CNC[C@H](O)[C@H](O)[C@H](O)[C@H](O)CO	.	0.3	.	.	-1.5%
N#Cc1cc(Cl)c(N2CCOCC2)cc1C#N	-4.1%	0.5	2.4%	7.5%	1.4%
O=C(Nc1ccccc1F)C(Cc1ccccc1)N1Cc2ccccc2C1=O (stereo not drawn)	-3.4%	.	1.3%	-5.3%	.
Oc1ccc(N=Cc2ccc(OCc3ccccc3)cc2)cc1	?	-32.1*	3.98µM*	12.6µM*	?
COc1ccccc1C1CCN(c2ccc(CO)cc2[N+](=O)[O-])CC1	?	-1.0	14.1µM*	-0.7%	1.6%
COc1ccc(NC(=O)CSc2nc(-c3ccc(OC)c(OC)c3)[nH]c2-c2ccc(C)cc2)cc1	4.47µM*[quencher]	.	-11.3%	19.3%	.
O=C1c2ccccc2C(=O)N1CCCc1c[nH]c2ccc(Cl)cc12	11.2µM*[quencher]	0.9	-18.1%	-14.4%	13.1%
O=C(C[n+]1cc(-c2ccc(Cl)c(Cl)c2)n2c1CCC2)N1c2ccccc2Sc2ccccc21	?	1.3	?	-14.4%	44.7µM*
Cc1ccc(N2CC(C)Cn3c2nc2c3c(=O)n(Cc3cccc(Cl)c3)c(=O)n2C)cc1 (stereo not drawn)	2.6%	.	-3.3%	2.6%	.
O=C(O)c1ccccc1SC1CC(=O)N(c2cccc3ccccc23)C1=O (stereo not drawn)	-9.8%	5.8	.	6.1%	15.8µM*
